This note sets out measurements from PubChem BioAssay AID1362 (SRMLSC, 2008).

Broadly, the inhibition is the drop in the measured response relative to a control, in per cent.

This experiment can be described thus: growth inhibition of WT strain, primary screen, mitochondrial fusion inhibitor project, WT and mutant strains, chemical genetic (AID 1362). The settings on record: mitochondrial fusion phenotypic screen, at 10 µM.
Setting [1] is: WT strain, growth inhibition, stronger effect = higher value.

Hit rate of the full screen: of about 190,000 compounds, about 4,000 (2.1%) were called active. Cut-off read from the data, not from the text of the source: active = inhibition above about 58%; inactive = the rest, inconclusive results apart; tested in S. cerevisiae. For the sample, actives were picked, then their nearest neighbours and some compounds at random.

Turning to `C/C(=N\NC(=S)NC(C)C)c1ccc(C(C)(C)C)cc1`, the inhibition was 70.2% (active) under setting [1] and 59% (mutant strain inhibition).

On to `O=C(Nc1ccc2ccccc2c1)Nc1ccc2snnc2c1`, for which the inhibition is, setting by setting: under setting [1], 88.1% (active); (mutant strain inhibition) 77.8%.

As to `O=S(=O)(c1ccc(-c2ccccc2)cc1)N1CCCC1`, the inhibition is -9.92% (inactive) under setting [1] and -14.9% (mutant strain inhibition).

Take `Cc1ccc(Sc2cc(N3CCOCC3)nc(-c3ccccc3)n2)cc1`: the inhibition is -0.33% (inactive) under setting [1] and 3.68% (mutant strain inhibition).

On to `O=C(NCCN1CCOCC1)Nc1cccc(Cl)c1`, for which the inhibition was -7.63% (inactive) under setting [1] and -3.81% (mutant strain inhibition).

As for `Cc1ccc(S(=O)(=O)N(C)CC(=O)OCC(=O)N2CC(=O)Nc3ccccc32)cc1`, the inhibition is -2.48% (inactive) under setting [1] and -6.41% (mutant strain inhibition).

Take `COc1cc(/C=N/NC(=O)c2cc(C)n(-c3ccc(F)cc3)c2C)cc(OC)c1O`: the inhibition runs as follows: under setting [1], 1.5% (inactive); (mutant strain inhibition) 1.64%.

`COc1ccc(-n2cc(CN(C)Cc3n[nH]c(=O)[nH]3)c(-c3cccc(F)c3)n2)cc1`: the inhibition by setting is: under setting [1], 7.75% (inactive); (mutant strain inhibition) 8.93%.

`O=C(Nc1ccccc1)c1nnsc1S(=O)(=O)c1ccc(Cl)cc1`: the inhibition reads like this: under setting [1], 98.5% (active); (mutant strain inhibition) 97.8%.

As for `CCOC(=O)N1CCN(C(=S)Nc2ccc(C)cc2C)CC1`, the inhibition runs as follows: under setting [1], 7.78% (inactive); (mutant strain inhibition) 3.64%.

Take `Cc1nnnn1/C(=C\c1ccccc1)C(=O)OCC(=O)N1CC2(C)CC1CC(C)(C)C2` (stereo not given): the inhibition is 60.3% (active) under setting [1] and 11.4% (mutant strain inhibition).

In the case of `c1ccc2sc(NN=C3CCCC3)nc2c1`, the inhibition reads like this: under setting [1], 1.96% (inactive); (mutant strain inhibition) -13.6%.

Regarding `S=c1[nH]nc(COc2ccccc2)n1-c1ccccc1`, the inhibition under setting [1] was -7.14% (inactive) and the inhibition (mutant strain inhibition) was -7.05%.

Take `CC(CC(=O)O)C(=O)c1ccc(Cl)c([N+](=O)[O-])c1` (stereo not given): the inhibition was -16.5% (inactive) under setting [1] and -4.59% (mutant strain inhibition).

For the molecule `Cc1cc2ccccc2n1CCC(=O)O`, the inhibition under setting [1] was 7.54% (inactive) and the inhibition (mutant strain inhibition) is 5.92%.

With `Cc1ccc(N(C(=O)c2sc(C)nc2C)C(C(=O)NC(C)(C)C)c2ccncc2)cc1` (stereo not given), the inhibition under setting [1] was -8.21% (inactive) and the inhibition (mutant strain inhibition) is 7.16%.

`NS(=O)(=O)c1ccc(NC(=O)COC(=O)c2c3c(nc4ccccc24)/C(=C\c2ccc4c(c2)OCO4)CCC3)cc1`: the inhibition is, setting by setting: under setting [1], 17.8% (inactive); (mutant strain inhibition) -3.76%.

As to `O=C(CSc1nnc(-c2cccs2)n1-c1ccccc1)N1CCN(C(=O)c2ccco2)CC1`, the inhibition under setting [1] is -17.6% (inactive) and the inhibition (mutant strain inhibition) is -21.2%.

For the molecule `COCCCNC(=O)Cn1c(=O)n(Cc2ccccc2Cl)c(=O)c2cc(OC)c(OC)cc21`, the inhibition is -6.28% (inactive) under setting [1] and 4.75% (mutant strain inhibition).

For `COc1ccc(-c2ccc(CNCCCN3CCOCC3)o2)cc1Cl`, the inhibition was 6.85% (inactive) under setting [1] and 12.6% (mutant strain inhibition).

As for `O=C(Nc1ccc2nc3n(c(=O)c2c1)CCCCC3)c1ccccc1Cl`, the inhibition under setting [1] is -2.99% (inactive) and the inhibition (mutant strain inhibition) is -3.04%.

Regarding `O=C(/C=C/c1ccccc1)c1ccccc1O`, the inhibition by setting is: under setting [1], 12.3% (inactive); (mutant strain inhibition) 8.14%.

In the case of `S=C(NCc1ccc(Cl)cc1)NC1CCCCC1`, the inhibition runs as follows: under setting [1], 68% (active); (mutant strain inhibition) 50.3%.

On to `Cc1ccccc1NC(=S)N(CCCN1CCOCC1)Cc1cccs1`, for which the inhibition is 20.9% (inactive) under setting [1] and -3.99% (mutant strain inhibition).

As for `O=C(CSc1ccc(-c2ccccc2)nn1)NCC1CCCO1` (stereo not given), the inhibition runs as follows: under setting [1], -2.54% (inactive); (mutant strain inhibition) 0.5%.
